# A selection: hits, their analogues and other compounds. The true share with any hit is near 2.5%.
# MRP-1 activ – MRP-1 activation; H69AR cells + doxorubicin, viability rescue, CellTiter-Glo; viability increase, % at 10 µM; actives 0.61% (n = 140,000); AID 799;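 active = viability gain under doxorubicin at or above a set limit, the compound median plus 3 SD, cut at about 4.7% in these data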;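 note: MRP-1 overexpressing cells given doxorubicin 25 µM after compound pretreatment; 18-22 h compound pretreatment then 72 h with doxorubicin before readout; 0% = doxorubicin-only wells and 100% = vehicle-treated cells without doxorubicin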
# sEH inh – inhibitors of human soluble epoxide hydrolase. P34913. recombinant human sEH enzymatic activity assay. inhibition, % at 2 µM. actives 0.34% (n = 91,000); in the data active = inhibition above about 80%
# Target sequence (P34913 whole entry, looked up): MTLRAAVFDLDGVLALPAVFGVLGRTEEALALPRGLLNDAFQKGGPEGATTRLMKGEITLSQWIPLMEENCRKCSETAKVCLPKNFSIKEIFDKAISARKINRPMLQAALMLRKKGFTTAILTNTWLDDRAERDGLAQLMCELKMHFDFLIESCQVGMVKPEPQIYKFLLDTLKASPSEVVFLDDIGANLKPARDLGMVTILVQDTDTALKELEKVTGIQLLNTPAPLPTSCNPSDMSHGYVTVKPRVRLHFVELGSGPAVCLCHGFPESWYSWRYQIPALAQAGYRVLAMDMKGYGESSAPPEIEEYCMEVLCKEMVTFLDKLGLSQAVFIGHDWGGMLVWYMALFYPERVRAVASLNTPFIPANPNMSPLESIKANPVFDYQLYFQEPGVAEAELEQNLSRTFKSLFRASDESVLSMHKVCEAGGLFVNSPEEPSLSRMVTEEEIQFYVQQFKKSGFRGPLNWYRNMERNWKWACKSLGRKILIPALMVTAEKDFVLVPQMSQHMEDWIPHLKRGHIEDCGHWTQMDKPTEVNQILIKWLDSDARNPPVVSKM
# Measles CPE – protection of cells from measles virus; Measles virus-infected cells, CPE protection, absorbance; protection (pct of control), % at 4 µM; actives 1.5% (n = 140,000); in the data active = protection mostly above about 24%, no sharp cut-off; inactive = mostly below about 26%
# sEH activator – activators of human soluble epoxide hydrolase; P34913; purified human sEH enzymatic activity, activator screen; activation, % at 2 µM; actives 0.04% (n = 91,000); in the data active = activation above about 37%
# sdo1 growth – restores growth of sdo1-depleted yeast; actives 0.21% (n = 140,000); z-score at 10 µM; S. cerevisiae sdo1-depleted JHY4D growth rescue, OD600 30 h; stronger effect = higher value; pdr5 snq2 efflux-pump mutant strain;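 active = z-score above 3 at both the 24 hr and the 30 hr optical density reads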;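 note: z-score against mean and SD of all compound wells on the same plate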
# MRP resist rev – MRP-mediated drug resistance reversal | H69AR cells + 2 uM doxorubicin, CellTiter-Glo, 72 h | differential viability (reversal), % at 10 µM | actives 0.04% (n = 85,000);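 active = viability drop by adding the cancer drug above about 55%, with treated viability meeting a 40% cutoff, limit read from the data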;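 note: viability without doxorubicin minus viability with 2 µM doxorubicin for each compound; larger differential means the compound sensitizes cells more to doxorubicin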
# SDO1 rescue DR – confirmation of growth rescue in SDO1-depleted yeast, bone marrow failure | S. cerevisiae JHY4D (SDO1-depleted) growth rescue, OD600, 30 h; stronger effect = higher value; efflux-deficient strain, SNQ2 and PDR5 mutated | OD recovery (concentration not given with the values) | shares compounds with sdo1 growth | actives 44% (n = 440) | AID 949;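 active = yeast growth recovered at 30 hours, either rising with dose fitted slope above 0.001 or with average optical density gain above 0.07, some results past the limit were not filed as active; inactive = growth falling with dose or no effect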;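 note: gain in OD600 from 0 h to 30 h averaged across all seven doses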
# Starred values were filed as active, the others as inactive; . = no result given; [ ] = dose if it differs, or a comment.
SMILES,MRP-1 activ,sEH inh,Measles CPE,sEH activator,sdo1 growth,MRP resist rev,SDO1 rescue DR
CNS(=O)(=O)c1ccc(NCC2COc3ccccc3O2)c([N+](=O)[O-])c1 (stereo not given),0,.,22,.,0.53,.,.
CC(C)OCCCNC(=O)CN1C(=O)/C(=C/c2ccccc2)Sc2ccccc21,-2,.,2,.,-0.13,.,.
Cc1ccc(S(=O)(=O)c2ccc(Cl)cc2)cc1S(=O)(=O)N(C)CC(=O)O,-2,.,14,.,0.7,.,.
CCN(CC)S(=O)(=O)c1cc(C)ccc1SC,-1,.,4,.,-0.52,.,.
COc1ccc(-n2c(N)c(C(=O)NCc3ccco3)sc2=S)cc1,-3,6,4,-2,1.6,-2,.
Cc1ccc2c(CC(=O)NNC(=O)c3ccccc3)coc2c1,-1,.,34,.,6.7*,.,0.084*
CC(CCc1ccccc1)NC(=O)CSc1nc(N)cc(N)n1 (stereo not given),-1,2,19,-3,13*,27,0.11*
CN(CC(=O)NCc1cccnc1)S(=O)(=O)c1ccc2c(c1)c(=O)n(C)c(=O)n2C,-1,8,16,-9,3*,-2,0.074*
CCCCOc1ccc(C(=O)N/N=C/c2ccc(OCCN3CCCCC3)c(OC)c2)cc1,-5,.,5,.,9*,.,0.11*
S=C(NCc1ccco1)N/N=C/c1ccc(Cl)cc1,-1,.,6,.,8.4*,.,0.079*
CCOC(=O)C1CCCN(C(=O)c2ccccc2SCCOC)C1 (stereo not given),-3,6,9,-2,1.6,-4,0.081*
NC(=O)CCn1nc(-c2ccc(Cl)cc2)c2ccccc2c1=O,-1,-4,8,6,4.3*,4,0.077*
O=C(N/N=C/c1cn(-c2ccccc2)nc1-c1ccccc1)c1ccco1,0,.,6,.,-2.2,.,.
C=CCOC(=O)Nc1c(C(=O)OC)[nH]c2ccccc12,-1,12,6,-12,3.9*,2,0.029
Cc1ccc(C)c(OCCCC(=O)Nc2nccs2)c1,-1,-3,5,4,10*,-17,0.087*
CC1(C)OC(=O)C(=CNC(Cc2c[nH]c3ccccc23)C(=O)O)C(=O)O1 (stereo not given),-2,8,1,-8,-0.94,.,.
Cc1ccc(-c2nc3ccccc3n3c(C)nnc23)cc1,-4,.,3,.,-0.15,.,.
COCCNc1ncnc2c1cnn2-c1ccc(Cl)cc1,-4,.,2,.,0.61[12 µM],1,.
CCOC(=O)c1[nH]c(COC(=O)C2CC(=O)N(Cc3ccccc3)C2)c(C(=O)OCC)c1C (stereo not given),3,-4,5,7,4.6*,15,0.046
Clc1ccc2oc3c(Cl)ncnc3c2c1,-4,.,4,.,1.3,.,.
CC(NC(=O)c1sc2ccccc2c1Cl)C1CCCO1 (stereo not given),1,.,21,.,4*,.,0.079
O=[N+]([O-])c1ccc(N2CCC(O)CC2)nc1,-1,.,13,.,-0.75,.,.
CCc1nnc(NS(=O)(=O)c2ccc(NC(=S)NC(=O)/C=C/c3ccc(OC)cc3)cc2)s1,-1,.,13,.,0.28,.,.
CCCc1nnc(NC(=O)CCC(=O)N2CCN(CCOc3ccc(C)cc3)CC2)s1,-1,-5,2,7,0.48,10,.
CCOc1ccc(/C=N/OCC(=O)NCc2ccc3c(c2)OCO3)cc1OC,0,.,6,.,0.53,.,.
SMILES,MRP-1 activ,sEH inh,Measles CPE,sEH activator,sdo1 growth,MRP resist rev,SDO1 rescue DR
COc1cc(C2(O)CCCCC2C)cc(OC)c1OC (stereo not given),-2,.,17,.,0.41,.,.
CCOC(=O)c1sc(NC(=O)CSc2nnnn2-c2ccccc2)nc1C,-1,8,.,-9,-1,-9,.
COc1ccc(CC(NC(C)=O)C(=O)NC2CCN(S(=O)(=O)c3cccc4ccccc34)CC2)cc1OC (stereo not given),-1,4,2,-6,2.1,-2,0.097*
CCOC(=O)c1sc(NC(=O)CSc2nnnn2-c2ccc(C)c(C)c2)nc1C,-2,1,5,-1,1.5,1,0.1*
O=C1N/C(=N\N=C\c2ccccn2)SC1Cc1cccc(SC(F)F)c1 (stereo not given),-1,4,7,-4,-0.05,.,.
O=C(Nc1ccccc1)C1=C(O)CC(c2ccc(Cl)cc2)N2CCN=C12 (stereo not given),-1,.,8,.,-2,.,.
COC(=O)COc1ccc2occ(C(C)=O)c2c1,0,-7,2,6,3.6*,6,0.11*
COc1cccc(Nc2cc(C)nc3ccccc23)c1,-4,7,8,-8,0.65,4,.
O=C(CCCn1c(=O)[nH]c2cc(Cl)ccc2c1=O)NCCC1=CCCCC1,-1,40,13,-40,6.7*,3,0.091*
O=C(Nc1ccc(N2CCN(C(=O)c3ccccc3)CC2)cc1)c1cc2ccccc2o1,0,10,5,-8,-1.7,8,.
COC(=O)c1c(NC(=O)Cc2cccs2)sc2c1CCCC2,-1,1,27,0,7.5*,1,0.048
Cc1cccc(NC(=O)Cc2coc3ccc4ccccc4c23)n1,1,-2,2,2,-2.2,20,.
C=CCOc1c(CNc2ccc(S(N)(=O)=O)cc2)cccc1OC,-1,1,28,-1,1,-3,.
O=C(Nc1ccc(Cl)c(Cl)c1)Nc1cc(S(=O)(=O)N2CCOCC2)ccc1N1CCCC1,-3,.,10,.,-0.37,.,.
CC1(C)NC(=O)N(CC(O)CN2C(=O)NC(C)(C)C2=O)C1=O,-1,-16,3,16,9.1*,-6,0.13*
Cc1ccc(S(=O)(=O)N2CCOCC2)cc1C(=O)OCC(=O)NC1CCS(=O)(=O)C1 (stereo not given),1,.,7,.,-0.64,.,.
CC(=O)OC1c2ccccc2C(=O)N1Cc1ccccc1 (stereo not given),0,-16,2,15,0.09,7,.
C=CCc1cc(/C=N/NC(=O)CSc2nnc(CCCc3ccc(OC)cc3)o2)cc(OC)c1O,-2,21,10,-23,1.5,.,0.087*
N#Cc1c(C(F)(F)F)cc(-c2ccccc2)nc1SCC(=O)Nc1sc2c(c1C#N)CCC2,-2,-2,6,5,1.5,.,0.093*
COc1ccc(Cl)cc1N(CC(=O)NC(C)(C)C)S(=O)(=O)c1ccc(C)c([N+](=O)[O-])c1,-3,.,11,.,-0.2,.,.
O=C(CCN1C(=O)c2ccccc2C1=O)Nc1ccc2c(c1)OCCO2,0,-7,7,11,1.7,0,0.076*
Cc1cccc(NC(=O)Cc2ccc(F)cc2)c1,0,1,12,-7,6.8*,7,0.075*
Cc1c(C(=O)N2CCCc3ccccc32)oc2ccc(S(=O)(=O)N3CCOCC3)cc12,-3,2,6,-2,-1.4,-14,.
CCc1nnc(NC(=O)C2Cc3ccccc3CN2S(=O)(=O)c2ccc(C)cc2)s1 (stereo not given),-1,2,3,0,-0.69,-22,.
